# D1 potentiator: potentiators of human D1 dopamine receptor. P21728. HEK293 TREx D1 cells, calcium flux, dopamine EC20 potentiation. potentiation, % at 10 µM. 360,000 compounds, 0.036% hits. AID 504651; in the data active = potentiation above about 30%; note: 0% is about no effect
# Target sequence (P21728 whole entry, looked up): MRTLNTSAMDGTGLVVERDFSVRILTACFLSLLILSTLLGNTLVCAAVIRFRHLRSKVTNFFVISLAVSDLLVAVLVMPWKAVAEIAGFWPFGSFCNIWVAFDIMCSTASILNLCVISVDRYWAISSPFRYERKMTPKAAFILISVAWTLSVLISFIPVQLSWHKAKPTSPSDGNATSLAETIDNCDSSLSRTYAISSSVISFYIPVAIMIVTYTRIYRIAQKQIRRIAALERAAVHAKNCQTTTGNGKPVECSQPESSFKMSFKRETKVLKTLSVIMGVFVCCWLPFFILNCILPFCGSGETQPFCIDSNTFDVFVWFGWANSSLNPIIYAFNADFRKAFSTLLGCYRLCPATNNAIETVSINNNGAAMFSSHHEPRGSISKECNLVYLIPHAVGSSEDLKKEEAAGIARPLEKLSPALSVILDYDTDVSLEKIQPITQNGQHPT
# TRHR ag: agonists of human TRH receptor; TRHR cells, calcium flux fluo-8, FDSS agonist mode; activation, % at 2 µM; 360,000 compounds, 0.18% hits; AID 493084; note: 0% is about no effect
#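 Agonist-mode FDSS calcium read (Ex 480/Em 530, 1 s cycles) in 1536-well TRHR cells with fluo-8 dye, after 10-cycle baseline and 23 nL compound addition; TRH at EC20 (10 nM final) added afterwards for the enhancer phase.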
# USP1-UAF1 inh: USP1/UAF1 (human) deubiquitinase inhibition. AID 743255. recombinant USP1/UAF1, Ub-Rhodamine cleavage fluorescence. 390,000 compounds, 0.23% hits. O94782. Potency, µM (series often up to 57.1 µM), for the others: at the top dose activity change, negative = inhibition, actives largely listed as inhibitors; active = well fitted inhibition curve with a large enough effect; inconclusive = small, poorly fitted or top-dose-only effect; inactive = no such curve, though single readings can be large or run the other way; note: potency is the fitted concentration of half-maximal effect; % is set by controls: 0 for no effect and ±100 for the full control effect; nearly all actives have a fitted effect of over 60% in size
#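 Step one: compound is pinned into 1nM USP1/UAF1 in HEPES pH 7.8 buffer with TCEP. Step two: 15 min room-temperature incubation. Step three: Ub-Rho (150nM final) starts cleavage, tracked by fluorescence over six one-minute reads.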
# D1 antag: antagonists of human D1 dopamine receptor; P21728; HEK293 TREx D1 cells, calcium flux, dopamine EC80; hits give low values; activity change, negative = inhibition, % at 10 µM; 360,000 compounds, 3.2% hits; in the data active = activity change below about -30%; note: % is set by controls: 0 for no effect and ±100 for the full control effect
#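 Inducible Hek293 Trex D1 cells (tetracycline, overnight, 30 C). Calcium dye 30–90 min RT. Antagonist mode: EC80 dopamine added after 180 s compound read.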
# D1 ag: activates the human D1 dopamine receptor; P21728; 360,000 compounds, 1% hits; HEK293 T-REx D1 cells, calcium flux, agonist mode; activation, % at 2 µM; AID 504660; note: 0% is about no effect
#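 Tetracycline-induced HEK293 TREx D1 cells, force-coupled to calcium signalling, were dye-loaded with a no-wash calcium kit. Compound was pin-added after a 10 s baseline. Fluorescence was read kinetically at 1 cycle/s for 180 s, with calcium rises flagged as agonism.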
# TRHR PAM: allosterically enhances the human TRH receptor | P34981 | 360,000 compounds, 0.66% hits | enhancement, % at 2 µM | TRHR cells, fluo-8 calcium fluorescence, EC20 TRH enhancement; in the data active = enhancement above about 30%; note: 0% is about no effect
#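 TRHR-expressing cells loaded with fluo-8 calcium dye were read kinetically (ex 480/em 530) during compound addition, then stimulated with an EC20 of TRH (10 nM final). Enhancement of the Gq-mediated intracellular calcium response was scored.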
# The depositor's hits bear a star; u = inconclusive; x = no result shown; ! = not confirmed by another sample. Only some compounds are listed: those with a hit (about 4.4% of all), similar ones and a draw of the others. Cut-off read from the data, not from the text of the source, unless noted: active = activation above about 30%; inactive = the rest.
SMILES,D1 potentiator,TRHR ag,USP1-UAF1 inh,D1 antag,D1 ag,TRHR PAM
O=C(CCCSc1nc2ccccc2[nH]1)NC1CCCCC1,-2,1,10%,6,2,-2
CC(C)N(Cc1nccn1C)C(=O)c1cc(COc2ccc3ncccc3c2)on1,1,-1,-9%,-7,8,0
CNNC(=S)Nc1cccc(C(F)(F)F)c1,-1,0,-8%,3,0,-1
CC(C)CN1C(=O)c2ccc(C(=O)Nc3ccc(O)cc3C(=O)O)cc2C1=O,-9,0,-6%,-76*,3,-3
CC(=O)c1ccc(S(=O)(=O)NCCCC(=O)N(C)Cc2ccc3c(c2)OCO3)cc1,-9,0,-23%,-57*,7,-6
CCc1ccccc1NC(=O)CN1C(=O)c2ccccc2Sc2ncccc21,-4,-2,-6%,-4,5,-1
Cc1ccc(C)c(S(=O)(=O)c2nnn3c2nc(NC(C)C)c2sccc23)c1,-7,0,u,-60*,1,-14
Cc1cc(NC(=O)COn2nnc3ccc(Cl)cc32)no1,-6,0,-16%,-6,1,14
COc1ccccc1N(CC(=O)NCCSCc1ccccc1)S(=O)(=O)c1ccc(C)cc1,-6,1,-15%,1,12,-8
CC(=O)c1nc(N2C(=O)CC(Cc3cc(C)cc(C)c3)C2=O)sc1C (configuration not stated),-1,0,-3%,-15,1,5
Cc1ccc(-c2noc(CN(C(=O)c3cccs3)C(C)C)n2)cc1,0,0,6%,-30*,3,7
COc1cc(NC(=O)CSc2ccc(-c3sc(-c4ccccc4)nc3C)nn2)cc(OC)c1,-4,1,-14%,19,9,9
CC(C)(C)c1ccc(OCCCNCc2ccccc2)cc1,5,1,-20%,26,61*,-1
CCOc1nc(C)cc(C)c1S(=O)(=O)c1cccc(Cl)c1,-4,0,u,-49*,30*,22
Cc1ccc2oc(-c3ccc(Cl)cc3)c(O)c(=O)c2c1,-2,10,-27%,-22,71*,-11
COc1ccc(NC(=O)CSc2nc(-c3ccc(C)cc3)cc(C(F)(F)F)c2C#N)cc1,-7,1,-11%,-41*,5,2
CN1C(=O)C2CN(CCc3ccccc3)CNC2N(C)C1=O (configuration not stated),-12,0,-12%,-35*,3,-3
Nc1[nH]nc2c1NN(c1ccc(Cl)cc1Cl)N2,-5,0,0%,-38*,3,2
COc1cc(CCC(=O)OCC(=O)c2ccc[nH]2)cc(OC)c1OC,x,0,-6%,-42*,6,5
CCCc1cc(=O)n2[nH]c(NC(=O)c3ccc(C(C)(C)C)cc3)nc2n1,-2,1,-5%,2,-1,-3
Cc1cccc(-c2ccc3ncnc(NCc4cccs4)c3c2)c1,-10,0,x,-46*!,8,4
COc1cc(CC(=O)OCC(=O)Nc2sccc2C(N)=O)cc(OC)c1OC,-1,1,-21%,-27,11,-3
COc1ccc(C(=O)NCCC(=O)NCc2cc(=O)n(C)c(=O)n2C)cc1,-4,1,-17%,-51*,1,3
COc1cccc(-c2ccc(NC(=O)C3CCCN(Cc4ccco4)C3)cc2)c1 (configuration not stated),x,x,-17%,x,x,x
COc1cc(OC)c2c(C)c(Cl)c(=O)oc2c1,-10,0,-10%,-36*,-1,-3
SMILES,D1 potentiator,TRHR ag,USP1-UAF1 inh,D1 antag,D1 ag,TRHR PAM
O=C(CCc1ccccc1)NCC1(c2ccccc2)CCCC1,3,0,-9%,4,3,2
Cc1cc(C)cc(NC2=C(c3ccccc3)C(=O)c3ccccc32)c1,1,-1,-28%,-23,1,-12
NC(=O)C1CCN(C(=O)Cn2c(-c3cccs3)cc3ccccc32)CC1,-3,1,-19%,1,0,-6
CCCCn1c(=N)c(S(=O)(=O)c2ccc(C)cc2)cc2c(=O)n3cc(C)ccc3nc21,3,1,-21%,-2,5,11
O=C(CCCCCn1c(=O)[nH]c2ccsc2c1=O)NCc1ccccc1,0,0,u,-26,2,0
CCNC(=O)C1CC(=O)N(c2ccc(OCC)cc2)C1 (configuration not stated),-6,0,-15%,22,1,-2
CCN(c1ccc(OC)cc1)S(=O)(=O)c1c(C(=O)N2CCCCCC2)c(C)n(C)c1C,2,0,-4%,-4,1,0
CCOC(=O)N1CCc2c(sc3c2c(=O)n(-c2ccc(Cl)cc2)c(=O)n3CC(C)C)C1,-3,0,-16%,5,3,3
Cc1oc(-c2ccc(Cl)cc2)nc1Cn1c(=O)cc(C)c2c(C)nn(-c3ccccc3)c21,-5,0,-22%,-12,4,5
CCOC(=O)c1c(NC(=O)c2ccco2)n(C2CCCCC2)c2nc3ccccc3nc12,-3,1,16µM*,-17,3,6
COc1ccc(-c2cc(C(F)(F)F)c(C#N)c(SCC(=O)Nc3ccccc3C#N)n2)cc1,1,14,-19%,4,60*,-7
COc1cccc(N(CC(=O)NC(C)(C)C)C(=O)C2CSC(=O)C2)c1 (configuration not stated),-8,0,-8%,-12,4,-4
CC(C)(C)C1CCc2c(sc(NC(=O)c3ccc(Cl)cc3)c2C(=O)NCc2ccco2)C1 (configuration not stated),6,1,-14%,-7,2,4
CCN(/C=N/c1sc2c(c1C#N)CC(C)(C)NC2(C)C)CC,-4,0,-4%,-13,-1,3
Cc1nc2c(C(=O)NC(C)c3ccccc3)cnn2c(C)c1Cc1ccccc1 (configuration not stated),4,0,u,2,0,6
CCCCN(CC(=O)NC1CCCC1)C(=O)C(=O)Nc1ccc2c(c1)OCCO2,-10,-1,-1%,-36*,7,7
O=C(Nc1ccc(N2CCOCC2)cc1)C1(c2ccc(Cl)cc2)CCC1,-4,3,-11%,-3,43*,-8
FC(F)C(F)(F)c1cc(-c2ccccc2)n[nH]1,-5,3,-1%,4,43*,6
COc1ccc(CNC(=O)CCc2c(C)nc3nc(CNC(=O)OC(C)(C)C)nn3c2C)cc1,0,1,-15%,4,2,-3
Cc1ccc(-n2nc(C)c(C(=O)NCCCN3CCN(c4ccccc4F)CC3)c2-n2cccc2)cc1,-4,-1,-5%,-47*,22,7
COc1ccccc1N1CCN(C(=O)c2cc3cc(Br)ccc3oc2=O)CC1,-4,-1,-18%,20,2,-8
COc1cc(NC(=O)c2cccc(Br)c2)nc(OC)n1,-4,-3,-1%,2,4,34*

# High-throughput results: PubChem BioAssay, National Center for Advancing Translational Sciences (NCATS)
